Source: the supplement of paper PMC8975748
Counter-ions that a name gives are not always drawn. ± gives the standard deviation of the averaged measurements.

Legend:
[1] = tested on: Saccharomyces cerevisiae BY4741 SeMeCo community; experiment: z-score of prototroph abundance vs DMSO median; higher = larger share of this subpopulation than in DMSO controls; conditions: 10 µM; 24 h; SM minimal medium; subpopulation (auxotrophy): Prototroph
Summary of the method: (§1)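 Automated confocal microscopy of paraformaldehyde-fixed cells was used to follow a Saccharomyces cerevisiae BY4741 community carrying four plasmids, each restoring one auxotrophy and encoding a distinct fluorescent protein. The community was pre-grown overnight to OD600 1.0, diluted to 0.3, and added at 70 µl to 384-well plates acoustically predosed with library drugs (10 µM final) for 24 h of growth in minimal SM medium. Single-auxotroph fluorescent strains set thresholds and autofluorescence correction, and each subpopulation's abundance was scored as a z-score against the vehicle-well median.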

[2] = tested on: Saccharomyces cerevisiae BY4741 SeMeCo community; experiment: z-score of subpopulation abundance vs DMSO median, subpopulation auxotrophic for M; higher = larger share of this subpopulation than in DMSO controls; conditions: 10 µM; 24 h; SM minimal medium; subpopulation (auxotrophy): M
Summary of the method: as §1

[3] = tested on: Saccharomyces cerevisiae BY4741 SeMeCo community; experiment: z-score of subpopulation abundance vs DMSO median, subpopulation auxotrophic for L; higher = larger share of this subpopulation than in DMSO controls; conditions: 10 µM; 24 h; SM minimal medium; subpopulation (auxotrophy): L
Summary of the method: as §1

[4] = tested on: Saccharomyces cerevisiae BY4741 SeMeCo community; experiment: z-score of subpopulation abundance vs DMSO median, subpopulation auxotrophic for U; higher = larger share of this subpopulation than in DMSO controls; conditions: 10 µM; 24 h; SM minimal medium; subpopulation (auxotrophy): U
Summary of the method: as §1

[5] = tested on: Saccharomyces cerevisiae BY4741 SeMeCo community; experiment: z-score of subpopulation abundance vs DMSO median, subpopulation auxotrophic for H; higher = larger share of this subpopulation than in DMSO controls; conditions: 10 µM; 24 h; SM minimal medium; subpopulation (auxotrophy): H
Summary of the method: as §1

[6] = tested on: Saccharomyces cerevisiae BY4741 SeMeCo community; experiment: z-score of subpopulation abundance vs DMSO median, subpopulation auxotrophic for LU; higher = larger share of this subpopulation than in DMSO controls; conditions: 10 µM; 24 h; SM minimal medium; subpopulation (auxotrophy): LU
Summary of the method: as §1

[7] = tested on: Saccharomyces cerevisiae BY4741 SeMeCo community; experiment: z-score of subpopulation abundance vs DMSO median, subpopulation auxotrophic for LM; higher = larger share of this subpopulation than in DMSO controls; conditions: 10 µM; 24 h; SM minimal medium; subpopulation (auxotrophy): LM
Summary of the method: as §1

[8] = tested on: Saccharomyces cerevisiae BY4741 SeMeCo community; experiment: z-score of subpopulation abundance vs DMSO median, subpopulation auxotrophic for HM; higher = larger share of this subpopulation than in DMSO controls; conditions: 10 µM; 24 h; SM minimal medium; subpopulation (auxotrophy): HM
Summary of the method: as §1

[9] = tested on: Saccharomyces cerevisiae BY4741 SeMeCo community; experiment: z-score of subpopulation abundance vs DMSO median, subpopulation auxotrophic for HU; higher = larger share of this subpopulation than in DMSO controls; conditions: 10 µM; 24 h; SM minimal medium; subpopulation (auxotrophy): HU
Summary of the method: as §1

[10] = tested on: Saccharomyces cerevisiae BY4741 SeMeCo community; experiment: z-score of subpopulation abundance vs DMSO median, subpopulation auxotrophic for UM; higher = larger share of this subpopulation than in DMSO controls; conditions: 10 µM; 24 h; SM minimal medium; subpopulation (auxotrophy): UM
Summary of the method: as §1

[11] = tested on: Saccharomyces cerevisiae BY4741 SeMeCo community; experiment: z-score of subpopulation abundance vs DMSO median, subpopulation auxotrophic for HL; higher = larger share of this subpopulation than in DMSO controls; conditions: 10 µM; 24 h; SM minimal medium; subpopulation (auxotrophy): HL
Summary of the method: as §1

[12] = tested on: Saccharomyces cerevisiae BY4741 SeMeCo community; experiment: z-score of subpopulation abundance vs DMSO median, subpopulation auxotrophic for HLU; higher = larger share of this subpopulation than in DMSO controls; conditions: 10 µM; 24 h; SM minimal medium; subpopulation (auxotrophy): HLU
Summary of the method: as §1

[13] = tested on: Saccharomyces cerevisiae BY4741 SeMeCo community; experiment: z-score of subpopulation abundance vs DMSO median, subpopulation auxotrophic for HLM; higher = larger share of this subpopulation than in DMSO controls; conditions: 10 µM; 24 h; SM minimal medium; subpopulation (auxotrophy): HLM
Summary of the method: as §1

[14] = tested on: Saccharomyces cerevisiae BY4741 SeMeCo community; experiment: z-score of subpopulation abundance vs DMSO median, subpopulation auxotrophic for HUM; higher = larger share of this subpopulation than in DMSO controls; conditions: 10 µM; 24 h; SM minimal medium; subpopulation (auxotrophy): HUM
Summary of the method: as §1

[15] = tested on: Saccharomyces cerevisiae BY4741 SeMeCo community; experiment: z-score of subpopulation abundance vs DMSO median, subpopulation auxotrophic for LUM; higher = larger share of this subpopulation than in DMSO controls; conditions: 10 µM; 24 h; SM minimal medium; subpopulation (auxotrophy): LUM
Summary of the method: as §1

[16] = tested on: Saccharomyces cerevisiae BY4741 SeMeCo community; experiment: z-score of subpopulation abundance vs DMSO median, subpopulation auxotrophic for HLUM; higher = larger share of this subpopulation than in DMSO controls; conditions: 10 µM; 24 h; SM minimal medium; subpopulation (auxotrophy): HLUM
Summary of the method: as §1

[17] = tested on: Saccharomyces cerevisiae BY4741 SeMeCo community; experiment: mean cell size (pixel area) (pixels); higher = larger cells; conditions: 10 µM; 24 h; SM minimal medium
Summary of the method: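 A Saccharomyces cerevisiae BY4741 community carrying four plasmids, each with a fluorescent marker and each complementing one auxotrophy, was exposed for 24 h to drug at a final 10 µM in SM medium in acoustically predosed 384-well plates. The overnight preculture (OD600 = 1.0) was diluted to OD600 = 0.3 before 70 µl was added per well. Cells were then fixed with paraformaldehyde, imaged by automated confocal microscopy and analysed in Harmony to derive mean cell pixel area per well, averaged over 3 replicates. Same SeMeCo high-content imaging drug screen: Selleck FDA-approved drugs at 10 µM, 24 h in SM medium, 384-well plates, 3 replicates.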

Structure (SMILES) | z-score of prototroph abundance [1] | z-score of subpopulation abundance [2] | z-score of subpopulation abundance [3] | z-score of subpopulation abundance [4] | z-score of subpopulation abundance [5] | z-score of subpopulation abundance [6] | z-score of subpopulation abundance [7] | z-score of subpopulation abundance [8] | z-score of subpopulation abundance [9] | z-score of subpopulation abundance [10] | z-score of subpopulation abundance [11] | z-score of subpopulation abundance [12] | z-score of subpopulation abundance [13] | z-score of subpopulation abundance [14] | z-score of subpopulation abundance [15] | z-score of subpopulation abundance [16] | mean cell size [17]
CN(C)c1ccc(O)c2c1C[C@H]1C[C@H]3[C@H](N(C)C)C(=O)C(C(N)=O)=C(O)[C@@]3(O)C(=O)C1=C2O [Minocycline HCl] | -0.28 | 0.32 | -0.03 | 0.78 | -0.15 | 0.63 | 0.75 | -0.22 | -0.3 | 0.25 | 0.73 | 0.06 | 0.31 | -0.12 | 0.3 | 0.19 | 
NC(=O)[C@@H]1CC[C@@H]2CN1C(=O)N2OS(=O)(=O)O [Avibactam sodium] | -0.66 | 0.79 | 0.6 | 0.13 | -0.62 | 1.12 |  | 0.85 | -0.2 |  | -0.05 | 0.1 | 0.54 | -0.02 | 0.46 |  | 12.68 ± 0.1
CCc1c2c(nc3ccc(OC(=O)N4CCC(N5CCCCC5)CC4)cc13)-c1cc3c(c(=O)n1C2)COC(=O)[C@]3(O)CC [Irinotecan HCl Trihydrate] |  | 1.27 | -0.66 | -0.91 | 0.65 | -0.66 | 0.19 | 0.47 | -0.6 | -0.07 |  | -0.35 | 0.91 | 0.52 | 0.14 | 0.04 | 
Nc1ccc(S(=O)(=O)Nc2ccnn2-c2ccccc2)cc1 [Sulfaphenazole] | 0.15 | 0.25 | 0.58 | 0.18 | -0.07 | -0.02 |  |  | -0.47 | 0 | -0.02 | -0.27 | -0.29 | -0.72 |  | 0.07 | 12.54 ± 0.079
NCC[C@H](O)C(=O)N[C@@H]1C[C@H](N)[C@@H](O[C@H]2O[C@H](CN)[C@@H](O)[C@H](O)[C@H]2O)[C@H](O)[C@H]1O[C@H]1O[C@H](CO)[C@@H](O)[C@H](N)[C@H]1O [Amikacin hydrate] | 0.26 | -0.02 | 1.02 | -0.78 | -0.04 | -0.95 |  |  | -0.52 | -0.12 | 0.87 | -0.03 | 0.82 | -0.33 | -0.58 | 0.15 | 12.16 ± 0.089
CN(C)[C@@H](CCOc1cccc2ccccc12)c1ccccc1 [Dapoxetine HCl] | 0.05 | -0.23 | 0.84 | -0.41 | -0.41 | 0.55 |  | -0.39 | -0.49 | -0.35 | 0.57 | 1.25 | -0.47 | -0.28 |  |  | 12.3 ± 0.037
O=C(Cn1ccnc1[N+](=O)[O-])NCc1ccccc1 [Benznidazole] |  | -0.28 | 0.22 | 0.63 | -0.18 | -0.43 | 0.19 | -0.4 | -0.83 | 0.13 | 0.08 | -0.74 | -0.65 | -0.52 |  |  | 
CCOC(=O)c1ccc(N)cc1 [Benzocaine] | 0.6 | 1.02 | -0.13 | -1.34 | 0.27 | -1.24 |  |  | -1.28 | -0.58 | -1.2 | -0.97 | -0.02 | -0.48 | -0.29 | -0.38 | 12.5 ± 0.19
